This passage reports CPE inhibition results from PubChem BioAssay AID2391 (Southern Research Specialized Biocontainment Screening …, 2010).

Screen size: about 310,000 compounds; about 410 (0.13%) were called active. About 2% were inconclusive and are not listed. Only a sample is shown. Entries with a potency or affinity are not part of this list. Values without a mark were called inactive. How the calls were made is not given here.

The test in a line: RSV antiviral activity via CPE protection, HEp-2 cells, primary 10 µM value included (AID 2391). Conditions: RSV-induced CPE inhibition, at 10 µM, hits give high values.
Consider `CCCC[C@@H]1CNCCN1CCc1cccc2ccccc12`, for which the CPE inhibition is -0.31%.

In the case of `Cc1cccc(NS(=O)(=O)c2ccc(C(=O)NCC3CCCO3)cc2)c1C` (configuration not stated), the CPE inhibition was 2.28%.

As for `CN(C)c1nc(C(N)=O)nc(N2CCOCC2)n1`, the CPE inhibition was 0.62%.

Take `Cc1cc(C)n(CCCNC(=O)CN(C)S(=O)(=O)c2ccc(Cl)cc2)n1`: the CPE inhibition was -0.89%.

Consider `Cc1ccc(-c2nc(CSCC(=O)N3CCCC3)c(C)o2)cc1`, for which the CPE inhibition is 20.2%.

For the compound `Cc1oc(-c2ccccc2Cl)nc1CSCC(=O)O`, the CPE inhibition was 2.04%.

`CC(=O)c1ccc(Nc2nc(=O)c3cccnc3s2)cc1`: the CPE inhibition was -0.53%.

For the compound `Cc1ccc(Nc2nc(=O)c3cccnc3s2)cc1`, the CPE inhibition is 4.1%.

As for `CC(=O)c1cccc(Nc2nc(=O)c3cccnc3s2)c1`, the CPE inhibition was -1.05%.

For `O=c1nc(Nc2ccc(OCc3ccccc3)cc2)sc2ncccc12`, the CPE inhibition was 43.1%.

Regarding `O=C(O)CSc1nnc(COc2ccc(Br)cc2)n1-c1ccccc1`, the CPE inhibition was 1.47%.

Take `COC(=O)c1sccc1S(=O)(=O)N1CCCC(N(C)CCc2ccccn2)C1` (configuration not stated): the CPE inhibition was -0.75%.

On to `O=C1c2ccccc2C(=O)N1CCCCN(C(=O)c1cccc([N+](=O)[O-])c1)c1ccc(Cl)cc1`, for which the CPE inhibition was 60.5%.

Turning to `Cc1ccc(N(CCCCN2C(=O)c3ccccc3C2=O)C(=O)c2ccc(Cl)s2)cc1`, the CPE inhibition is 44.1%.

On to `O=C(c1cc2ccccc2oc1=O)N(c1ccc(Cl)cc1)C1C=CS(=O)(=O)C1` (configuration not stated), for which the CPE inhibition was 1.15%.

As to `CCN(C(=O)c1cc2ccccc2oc1=O)c1ccccc1`, the CPE inhibition is 0.2%.

In the case of `O=C1c2ccccc2C(=O)N1CCCCN(C(=O)c1cc([N+](=O)[O-])cc([N+](=O)[O-])c1)c1ccc(Cl)cc1`, the CPE inhibition was 46.5%.

For the compound `O=C1c2ccccc2C(=O)N1CCCCN(C(=O)c1ccc(Cl)s1)c1ccc(Cl)cc1`, the CPE inhibition is 42.2%.

For `CN(Cc1ccccc1)C(=O)N[C@@H](Cc1ccccc1)C(=O)O`, the CPE inhibition was 0.64%.

Regarding `COc1cccc(CCc2nnc(CCC(=O)NC(C)c3c(C)nn(C)c3C)o2)c1` (configuration not stated), the CPE inhibition is 0.66%.

In the case of `COc1ccc(OC)c(CN2CCN(C(=O)c3ccc(F)cc3)CC2)c1`, the CPE inhibition was 2.45%.

Regarding `CC(C)Cc1nnc(NC(=O)CCC(=O)Nc2ccccc2F)s1`, the CPE inhibition is 1.44%.

Take `Nc1ccc(-c2nc3ccc(C(=O)O)cc3s2)cc1`: the CPE inhibition is -1.01%.

As to `Nc1ccc(-c2nc3ccc(N)cc3s2)cc1`, the CPE inhibition was -1.51%.

For `CCc1n(CC(O)COCC2CC=CCC2)c2ccccc2[n+]1C` (configuration not stated), the CPE inhibition was 0.73%.

Turning to `O=C(NCc1ccc(F)cc1Cl)C1CCN(S(=O)(=O)N2CCCCC2)CC1`, the CPE inhibition was 4.02%.

On to `Cc1ccc(S(=O)(=O)N(C)C)cc1NC(=O)COC(=O)CCC1CCCCC1`, for which the CPE inhibition is -0.99%.

For the compound `Cc1ccc(C)c(NC(=O)CN(C)C(=O)c2ccc(-c3cccc(C(F)(F)F)c3)o2)c1`, the CPE inhibition is 0%.

On to `Cc1cccc2nc(COc3ccc4ccccc4c3Br)cn12`, for which the CPE inhibition was 8.72%.

Take `Clc1ccc(OCc2cn3ccccc3n2)c2ncccc12`: the CPE inhibition was 4.9%.

On to `CCn1c(CNS(=O)(=O)c2ccc(Br)cc2)n[nH]c1=S`, for which the CPE inhibition was 0.55%.

`Cc1[nH]c2ccccc2c1/C=N/NC(=O)c1cccc([N+](=O)[O-])c1`: the CPE inhibition was 1.07%.

Regarding `Cc1[nH]c2ccccc2c1/C=N/Nc1ccc([N+](=O)[O-])cc1S(=O)(=O)Nc1ccc(Cl)cc1`, the CPE inhibition was 1.27%.

For `C=CCc1cc(Cl)ccc1OCCCNC(C)CC` (configuration not stated), the CPE inhibition was 0.05%.

Consider `CSc1ccc(/C=C(/NC(=O)c2ccc(C)cc2)C(=O)Nc2cccc(C)c2)cc1`, for which the CPE inhibition is 2.91%.

On to `COc1ccc(OCc2cccc(C(=O)O)c2)cc1`, for which the CPE inhibition was 0.64%.

For the compound `O=C(O)c1cccc(COc2ccccc2Cl)c1`, the CPE inhibition is 1.88%.

Turning to `COc1cc(CO)ccc1Oc1nc2ccccc2n2cnnc12`, the CPE inhibition was 2.05%.

For `O=C1c2cccnc2C(Nc2ccc(F)c(Cl)c2)N1Cc1cccs1` (configuration not stated), the CPE inhibition was 18%.

For `Cc1ccc(NC2c3ncccc3C(=O)N2Cc2cccs2)cc1` (configuration not stated), the CPE inhibition was 8.2%.

As to `O=C1c2cccnc2C(Nc2ccc(Cl)cc2)N1Cc1cccs1` (configuration not stated), the CPE inhibition is 46.8%.

Consider `Cc1ccc(NC2c3ncccc3C(=O)N2Cc2cccs2)cc1C` (configuration not stated), for which the CPE inhibition is 13.8%.

For the compound `CCOC(=O)CNC(=O)c1ccc2[nH]c3ccccc3c2c1`, the CPE inhibition is 2.11%.

Consider `CCCn1c(SCC(=O)c2cc(OC)ccc2OC)nnc1-c1ccco1`, for which the CPE inhibition was 1.5%.

For `CCOc1ccc(C(c2c(O)nc(SC)[nH]c2=O)c2c(O)nc(SC)[nH]c2=O)cc1`, the CPE inhibition was 1.1%.

Take `CCOC(=O)Cc1csc(NC(=O)C(NC(=O)C2CCCCC2)C(C)C)n1` (configuration not stated): the CPE inhibition was 3.52%.

With `COc1ccccc1Nc1nc(-c2cccnc2)cs1`, the CPE inhibition was 7.69%.

With `O=[N+]([O-])c1cccc(-c2csc(Nc3ccccc3)n2)c1`, the CPE inhibition is 0.52%.

For the compound `CC(=O)c1ccc(OCCCC(=O)Nc2ccc(S(=O)(=O)N3CCOCC3)cc2)cc1`, the CPE inhibition was 14.5%.

Consider `COc1ccc(C(=O)Nc2nc3ccccc3s2)c(OC)c1`, for which the CPE inhibition is 9.57%.

Turning to `COc1ccc(C(=O)Nc2nc3ccccc3s2)cc1`, the CPE inhibition is 4.56%.

As for `COc1ccc(C(C)=O)cc1CSc1nc2ccccc2c(=O)n1-c1ccccc1`, the CPE inhibition was 3.07%.

Regarding `Cc1c(C(=O)O)oc2c1ccc1ccccc12`, the CPE inhibition was 9.18%.

As for `COc1ccccc1OCC(=O)Nc1ccc2c(c1)OCO2`, the CPE inhibition is 1.74%.

Turning to `O=C1CN2C(=Nc3ccc(Br)cc3C2c2ccccc2)CCN1` (configuration not stated), the CPE inhibition was -0.32%.

For `COC(=O)CN1C(c2ccc(Cl)cc2)=Nc2ccc(Cl)cc2C1c1ccccc1` (configuration not stated), the CPE inhibition is 11.1%.

For the compound `CCc1ccc(CNC(=O)c2ccc(OC3CCN(C(C)=O)CC3)c(OC)c2)nc1`, the CPE inhibition was 1.43%.

With `Cc1cc(C)c(NC(=O)c2cccc(NC(=O)c3ccco3)c2)c(C)c1`, the CPE inhibition is 2.64%.

Regarding `O=C(O)CSc1nnc(Cn2c(=O)sc3ccccc32)n1-c1cccc(Cl)c1`, the CPE inhibition is 0.38%.

As for `NC(=O)CSc1nnc(Cn2c(=O)sc3ccccc32)n1-c1cccc(Cl)c1`, the CPE inhibition was 2.54%.

For the compound `Cc1ccc(N2CCN(c3ccc(NC(=O)CCC(=O)O)cc3)CC2)cc1`, the CPE inhibition is -0.44%.

Consider `CCCOc1ccc(NC(=O)c2cc3cc(C)ccc3[nH]2)cc1`, for which the CPE inhibition was -0.27%.

As for `Cc1cc(C)c2c(c1)[C@@H]1C=CC[C@@H]1[C@H](c1ccc(S(=O)(=O)N3CCOCC3)cc1)N2`, the CPE inhibition was 0.17%.

Turning to `CC(=O)c1ccc2c(c1)C1C=CCC1C(c1ccncc1)N2` (configuration not stated), the CPE inhibition is -0.18%.

As for `Cc1cc(C)c(NC(=O)c2ccc(S(=O)(=O)N3CCOCC3)cc2)c(C)c1`, the CPE inhibition is 1.1%.

With `O=C(O)c1cc(Cl)c2c(c1)[C@@H]1C=CC[C@@H]1[C@H](c1ccc(S(=O)(=O)N3CCOCC3)cc1)N2`, the CPE inhibition was 0.29%.

In the case of `COc1ccc(N(CC(=O)Nc2ccc(F)cc2F)S(=O)(=O)c2c(C)nn(C)c2C)cc1`, the CPE inhibition is -1.28%.

As for `Cc1cc(-n2c(C)cc(C(=O)CN3C(=O)NC4(CCCCC4C)C3=O)c2C)no1` (configuration not stated), the CPE inhibition is 1.72%.

As to `COc1ccc(N2CCN(c3nc4c(c(=O)n(C)c(=O)n4C)n3CCCc3ccccc3)CC2)cc1`, the CPE inhibition was -1.29%.

Take `CCOC(=O)C[C@H]1c2ccccc2S(=O)(=O)N1Cc1cc(OC)c(OC)c(OC)c1`: the CPE inhibition is 1.62%.

For the compound `Cc1ccccc1NC(=S)NCCc1ccc(S(N)(=O)=O)cc1`, the CPE inhibition is 1.91%.

Turning to `Cc1ccc(S(=O)(=O)N2CCCCC2CCNC(=O)C(=O)NC2CC2)cc1` (configuration not stated), the CPE inhibition is 0.46%.

Regarding `Cc1ccc(C)c(S(=O)(=O)N2CCCCC2CCNC(=O)C(=O)NC2CC2)c1` (configuration not stated), the CPE inhibition was -1.15%.

Consider `CSc1ccccc1OCc1cc(C(=O)N(C)Cc2cc(C)[nH]n2)no1`, for which the CPE inhibition was 4.8%.

`Cc1ccc(CN(C)C(=O)c2cc(COc3ccc(F)cc3Cl)on2)o1`: the CPE inhibition was 6.3%.

For `Cc1ccc(S(=O)(=O)NCCC(=O)NCc2ccccn2)cc1`, the CPE inhibition was -1.85%.

With `O=C(O)c1cccc(CN2C(=O)c3ccccc3C2=O)c1`, the CPE inhibition was 2.88%.

For the compound `O=[N+]([O-])c1ccccc1S(=O)(=O)Nc1ccc(-c2ccc(N3CCCC3)nn2)cc1`, the CPE inhibition was -1.43%.

Regarding `O=[N+]([O-])c1ccccc1S(=O)(=O)Nc1ccc(-c2ccc(N3CCOCC3)nn2)cc1`, the CPE inhibition was -1.46%.

For the compound `O=[N+]([O-])c1ccc(S(=O)(=O)Nc2cccc(-c3ccc(N4CCCC4)nn3)c2)cc1`, the CPE inhibition is 22.4%.

In the case of `O=[N+]([O-])c1ccc(S(=O)(=O)Nc2cccc(-c3ccc(N4CCOCC4)nn3)c2)cc1`, the CPE inhibition was 38.2%.

Consider `COc1ccc([N+](=O)[O-])cc1NC(=O)Cn1ccsc1=N`, for which the CPE inhibition was 4.59%.

In the case of `O=C(Nc1cccc(Cl)c1)c1ccc(NCCCN2CCOCC2)c([N+](=O)[O-])c1`, the CPE inhibition is 5.44%.

Turning to `O=C(NCc1cccnc1)Nc1ccc(Br)cc1Cl`, the CPE inhibition is 1.28%.

On to `COc1ccc(N2CCN(C(=O)CCc3cc(OC)c(OC)c(OC)c3)CC2)cc1`, for which the CPE inhibition was 1.91%.

For `COCCNc1cc(C)nc2cc(-c3ccc(C)cc3)nn12`, the CPE inhibition is 2.67%.

Regarding `Cc1cc(NCCCn2ccnc2)n2nc(-c3ccc(F)cc3)cc2n1`, the CPE inhibition was -1.16%.

Turning to `Cc1cc(NCCCO)n2nc(-c3cccs3)cc2n1`, the CPE inhibition is 9%.

Turning to `CN(C)CCCNc1cc(-c2ccccc2)nc2cc(-c3cccc(F)c3)nn12`, the CPE inhibition was -1.34%.

Take `Cc1nc2cc(NC(=O)N(C)c3ccc4ccccc4c3)ccc2o1`: the CPE inhibition is 12.7%.

`CCOCCCn1c(SCC(=O)Nc2ccc(NC(C)=O)cc2)nc2ccccc2c1=O`: the CPE inhibition is 0.96%.

Consider `CC(=O)c1c(C)[nH]c(C(=O)OCC(=O)Nc2cccc(S(=O)(=O)N(C)C)c2)c1C`, for which the CPE inhibition was 6.22%.
